Compound activity as filed in PubChem BioAssay.
PD-1 reverse act: reversal of PD-1 mediated T-cell inhibition; primary human CD4 T cells, PD-L1 beads, CellTiter-Glo 96 h; AID 2316; 29,000 tested, under 10 active; activation, % (no concentration beside the values); call rule not given here
STK33 inh: blocks human STK33 kinase activity | Q9BYT3 | ADP-Glo luminescence, MBP substrate | inhibition, % at 12.5 µM | hit rate 0.44% among 27,000; in the data active = inhibition above about 20%; inconclusive = no clear call, values can overlap the other calls
Target sequence (Q9BYT3 whole entry, looked up): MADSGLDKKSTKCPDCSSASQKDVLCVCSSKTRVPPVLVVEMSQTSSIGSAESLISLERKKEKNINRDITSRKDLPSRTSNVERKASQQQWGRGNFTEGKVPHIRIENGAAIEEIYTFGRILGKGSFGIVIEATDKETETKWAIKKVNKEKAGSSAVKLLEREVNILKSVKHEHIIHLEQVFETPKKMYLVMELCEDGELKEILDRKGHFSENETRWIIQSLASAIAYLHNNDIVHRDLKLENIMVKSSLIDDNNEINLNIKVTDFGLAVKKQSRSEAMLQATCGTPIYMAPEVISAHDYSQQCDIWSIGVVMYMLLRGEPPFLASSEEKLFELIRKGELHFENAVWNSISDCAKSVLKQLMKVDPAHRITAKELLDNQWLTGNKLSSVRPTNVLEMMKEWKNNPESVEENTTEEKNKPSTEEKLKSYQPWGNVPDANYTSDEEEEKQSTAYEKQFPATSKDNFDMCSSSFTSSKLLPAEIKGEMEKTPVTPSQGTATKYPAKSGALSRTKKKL
NOMO-1 viab: STK33 inhibitor candidate reducing NOMO-1 cell viability | NOMO-1 AML viability, CellTiter-Glo luminescence, 72 h | inhibition, % (no concentration beside the values) | hit rate 7.5% among 37,000 | AID 2330; in the data active = inhibition above about 80%; inconclusive = no clear call, values can overlap the other calls
Numbers stand for hits. Shown is part of a subset that was picked to be rich in hits.

Results for C[C@H](CO)N1C[C@H](C)[C@@H](CN(C)Cc2ccc(Cl)c(Cl)c2)Oc2ccc(NC(=O)Cc3cn(C)c4ccccc34)cc2C1=O ?
PD-1 reverse act: inactive; NOMO-1 viab: inactive

How did C[C@@H]1CN([C@@H](C)CO)C(=O)c2cccc(NC(=O)Nc3ccc(C(F)(F)F)cc3)c2O[C@@H]1CN(C)Cc1ccc2c(c1)OCO2 do in these assays?
PD-1 reverse act: inactive; NOMO-1 viab: 106

How did C[C@H]1CN([C@@H](C)CO)C(=O)c2cc(NC(=O)Nc3ccccc3)ccc2O[C@H]1CN(C)CC1CCCCC1 do in these assays?
PD-1 reverse act: inactive; STK33 inh: inactive; NOMO-1 viab: inactive

What do the screens show for `CCOC(=O)C1=C(C)NC(C)=C(C(=O)OC)C1c1cccc(Cl)c1Cl` (stereo not given)?
STK33 inh: inactive; NOMO-1 viab: inactive

Results for CCOC(=O)CSc1ncc(-c2ccccc2)nn1 ?
PD-1 reverse act: inactive; STK33 inh: inactive; NOMO-1 viab: inactive

What do the screens show for `Cc1nc(NCCN2CCOCC2)c2sc3nc4c(cc3c2n1)COC(C)(C)C4`?
PD-1 reverse act: inactive; NOMO-1 viab: inactive

Results for C[C@H](CO)N1C[C@H](C)[C@H](CN(C)Cc2ccc(C(F)(F)F)cc2)Oc2c(NC(=O)Nc3ccc4c(c3)OCO4)cccc2C1=O ?
PD-1 reverse act: inactive; NOMO-1 viab: inconclusive

How did C[C@@H]1CN([C@H](C)CO)C(=O)c2cc(NC(=O)NC3CCCCC3)ccc2O[C@H]1CN(C)Cc1ccc(-c2ccccc2)cc1 do in these assays?
PD-1 reverse act: inactive; NOMO-1 viab: inconclusive

What do the screens show for `Cc1ccccc1S(=O)(=O)N(C)C[C@H]1OCc2cnnn2CCCC(=O)N([C@H](C)CO)C[C@@H]1C`?
STK33 inh: inactive

How did Fc1ccc(C=Nc2ccc3ccccc3c2)cc1 do in these assays?
PD-1 reverse act: inactive; NOMO-1 viab: inactive

What do the screens show for `CCn1c2ccccc2c2cc(CNCCc3ccc(Cl)cc3)ccc21`?
PD-1 reverse act: inactive; NOMO-1 viab: 113

Results for Cc1nn(C(C)(C)C)c(OC(=O)c2ccc(Cl)cc2)c1S(=O)(=O)c1ccccc1 ?
PD-1 reverse act: inactive; STK33 inh: inactive; NOMO-1 viab: 121

Results for C[C@H]1CN([C@@H](C)CO)C(=O)c2cc(NC(=O)NC3CCCCC3)ccc2O[C@@H]1CN(C)Cc1ccccc1 ?
PD-1 reverse act: inactive; NOMO-1 viab: inactive

Results for C[C@H](CO)N1C[C@H](C)[C@@H](CN(C)C(=O)Nc2ccc(C(F)(F)F)cc2)Oc2ccc(NS(C)(=O)=O)cc2C1=O ?
PD-1 reverse act: inactive; NOMO-1 viab: inactive

How did Cc1ccc(S(=O)(=O)Nc2ccc3c(c2)CC(=O)N([C@H](C)CO)C[C@H](C)[C@H](CN(C)Cc2ccc(Cl)c(Cl)c2)O3)cc1 do in these assays?
STK33 inh: inactive; NOMO-1 viab: 100

Results for O=c1c2ccccc2oc2ccc(O)cc12 ?
STK33 inh: inactive; NOMO-1 viab: inactive

Results for Cc1ccc(Nc2ccc3noc4c3c2C(=O)c2ccccc2-4)cc1 ?
PD-1 reverse act: inactive; NOMO-1 viab: 126.7

How did C[C@@H]1CN([C@H](C)CO)C(=O)Cc2cc(NC(=O)Nc3ccc(C(F)(F)F)cc3)ccc2O[C@H]1CN(C)S(=O)(=O)c1ccc(F)cc1 do in these assays?
PD-1 reverse act: inactive; STK33 inh: inactive; NOMO-1 viab: inactive

What do the screens show for `COC(=O)CSc1ncnc2scc(-c3ccc(Cl)cc3)c12`?
PD-1 reverse act: inactive; STK33 inh: inactive; NOMO-1 viab: inactive

Results for Cc1ccc(S(=O)(=O)N(C)CC(=O)Nc2ccc(Br)cc2C)cc1 ?
PD-1 reverse act: inactive; STK33 inh: inactive; NOMO-1 viab: inactive

How did C[C@@H]1CN([C@H](C)CO)C(=O)c2cccc(NS(C)(=O)=O)c2O[C@@H]1CN(C)Cc1ccc(C(=O)Nc2ccccc2N)cc1 do in these assays?
PD-1 reverse act: inactive; NOMO-1 viab: inactive

What do the screens show for `Cc1ccc(S(=O)(=O)N(C)C[C@@H]2Oc3c(NS(=O)(=O)c4ccccc4)cccc3C(=O)N([C@@H](C)CO)C[C@H]2C)cc1`?
PD-1 reverse act: inactive; NOMO-1 viab: inactive

How did C[C@@H]1CN([C@H](C)CO)C(=O)Cc2cc(NS(=O)(=O)c3ccc(Cl)cc3)ccc2O[C@@H]1CN(C)CC1CCCCC1 do in these assays?
PD-1 reverse act: inactive; STK33 inh: inactive; NOMO-1 viab: 114

How did CC1(C)C=Cc2c(c3occc3c3oc(-c4ccccc4)cc(=O)c23)O1 do in these assays?
PD-1 reverse act: inactive; NOMO-1 viab: 95

How did C[C@@H]1CN([C@H](C)CO)C(=O)c2cc(NC(=O)Nc3ccc(F)cc3)ccc2O[C@H]1CN(C)Cc1ccc(Cl)c(Cl)c1 do in these assays?
PD-1 reverse act: inactive; STK33 inh: inactive; NOMO-1 viab: inactive
